Assay outcomes (PubChem)
Tau fibril FP: blocks human tau fibril formation measured by polarization. Potency, µM (top dose mostly 57.7 µM), most hits filed as inhibitors. 280,000 tested, 0.39% active. AID 1468. K18 P301L tau heparin fibrillization, Alexa594 FP, 6 h. P10636; further: nearly all actives have a fitted effect of over 55% in size
Target sequence (P10636 561-689 P618L limits assumed): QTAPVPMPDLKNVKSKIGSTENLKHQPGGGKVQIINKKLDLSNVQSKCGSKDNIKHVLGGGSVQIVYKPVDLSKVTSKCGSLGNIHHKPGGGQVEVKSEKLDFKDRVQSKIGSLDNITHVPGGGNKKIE
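Recombinant K18 P301L […], labeled with Alexa 594 at 0.24 uM over 15 uM unlabeled; heparin inducer 20 uM final; 37 C, 6 hr; FP endpoint.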
Tau ThT inhib: inhibitors of human tau fibril formation, thioflavin T binding. Potency, µM (highest dose often 57.4 µM), most hits filed as inhibitors. recombinant tau K18 P301L, heparin-induced fibrillization, ThT fluorescence. P10636. 270,000 tested, 2.1% active; further: nearly all actives have a fitted effect of over 55% in size
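Aggregation was driven by heparin (20 uM final) acting on recombinant tau […] bearing P301L in 100 mM sodium acetate pH 7; fibrils were detected with Thioflavin T.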
Tau fluor counter: counter-screen for tau fibril formation inhibitors; tau K18 P301L Alexa594 fluorescence, heparin fibrillization; Potency, µM (series often up to 57.7 µM); 280,000 tested, 0.93% active; AID 1463; further: nearly all actives have a fitted effect of over 55% in size
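Human tau K18 P301L (15 uM unlabeled, 0.24 uM Alexa 594-labeled) in 100 mM sodium acetate pH 7 with 20 uM heparin, 6 hr at 37 C. ThT 30 uM added, 1 hr ambient; Alexa 594 FP and total fluorescence read at 555/632 nm.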
Sfp inh: blocks B. subtilis Sfp PPTase activity | Q9F4F7 | Biochemical Sfp PPTase activity, qHTS | Potency, µM, actives largely listed as inhibitors | 310,000 tested, 3.5% active | AID 1490;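 further: the enzyme is Sfp with the accession as filed and its product quenches rhodamine fluorescence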
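Step 1, compound plus 15 nM Sfp-PPTase, 15 min, room temperature. Step 2, add rhodamine-CoA (5 uM) and BHQ-2-YbbR (12.5 uM). Step 3, read 525/598 nm fluorescence at 0 and 30 min.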
Coupling enz: counter-screen for Giardia aldolase inhibitors: coupling enzyme system | coupling enzyme system counterscreen, AmpLite Red fluorescence | activity change, negative = inhibition, % at 58.2 µM, hits read low | 290,000 tested, 0.67% active | AID 2472; in the data active means activity change below about -30%
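Counterscreen of the coupled detection system alone, without aldolase: glyceraldehyde-3-phosphate coupling enzymes plus AmpLite Red readout. Compounds at 57.5 uM final, 10 min RT preincubation, 20 min RT reaction, fluorescence 525/598 nm.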
Numbers stand for hits; i = inactive; ? = inconclusive; nt = not tested or not shown; [ ] = remark or other dose. In the library only some 5.2% were active in any assay of this set; here they are far more common. Unless noted, the call rests on the fitted dose curve; in most records, active means well fitted curve in the direction sought with a large enough effect; inconclusive means small, poorly fitted or top-dose-only effect, or another doubt; inactive means no such curve, though single readings can be large; an effect the other way counts as inactive or inconclusive.

SMILES | Tau fibril FP | Tau ThT inhib | Tau fluor counter | Sfp inh | Coupling enz
CC(=O)OC1CCC23C(=O)OC45CCC(C6=CC(=O)OC6)C4(C)CCC2C5CCC3(O)C1 (stereo not given) | i | i | i | i | i
C=CCN1C(=O)/C(=C/c2ccc3c(c2)CCCN3CCC)C(=O)NC1=S | ? | ? | i | 25µM | i
CCCN1CCCC2Cc3nc(N)ncc3CC21 (stereo not given) | i | i | i | i | nt
CC[C@@H]1CN2CCc3cc(OC)c(OC)cc3[C@@H]2C[C@@H]1C[C@H]1NCCc2cc(OC)c(OC)cc21 | i | i | i | i | i
Cc1cccc(N2C(=O)NC(=O)/C(=C\c3cccn3-c3ccc(Cl)cc3)C2=O)c1 | i | ? | i | 50µM | i
O=C1NC(=S)N(c2ccc(F)cc2)C(=O)/C1=C/c1ccco1 | nt | nt | nt | 25µM | i
COc1ccc(-n2c(=S)[nH]c3c(sc(=S)n3-c3ccccc3)c2=O)c(OC)c1 | ? | 32µM | i | 14µM | i
Cc1cccc(C)c1OCc1n[nH]c(=S)n1N | i | i | i | 50µM | i
Cc1cc(C=C2C(=O)N(C)C(=O)N(C)C2=O)c(C)n1-c1ccccc1 | ? | ? | i | i | i
CC[C@@H](CO)NC(=O)[C@H]1C=C2c3cccc4[nH]cc(c34)C[C@H]2N(C)C1 | i | ? | ? | i | i
CCCCC1C(=O)NC(=S)NC1=O | ? | ? | i | 10µM | i
CCN1C(=O)/C(=C\c2ccc([N+](=O)[O-])s2)C(=O)NC1=S | ? | 3.5µM | ? | 10µM | -40
O=C1NC(=O)N(c2ccc3c(c2)OCO3)C(=O)/C1=C/c1ccsc1 | i | ? | i | 40µM | i
Cc1ccsc1/C=C1\C(=O)NC(=S)N(C)C1=O | nt | nt | nt | 20µM | i
C=CCNC(=S)Nc1ccc(OC(=O)Nc2ccc(Cl)c(Cl)c2)cc1 | 16µM | ? | ? | i | i
O=c1[nH]c(=S)[nH]c(O)c1C(c1ccccn1)c1c(O)[nH]c(=S)[nH]c1=O | i | i | i | 25µM | i
CCN1C[C@@]2(COC(=O)c3ccccc3N3C(=O)CC(C)C3=O)CC[C@H](OC)[C@]34C5C[C@@H]6[C@@H](OC)C[C@@](O)(C5[C@H]6OC)[C@@](O)(C13)[C@@H](OC)C24 (stereo not given in full) | i | i | i | i | i
COc1ccc(N2C(=O)/C(=C/c3cc(C)n(-c4ccc(C)cn4)c3C)C(=O)NC2=S)c(OC)c1 | i | ? | i | 35µM | i
CCN1C(=O)/C(=C/c2ccc3c(c2)CCN3CCCCl)C(=O)NC1=S | ? | 18µM | i | 45µM | i
O=C1NC(=O)N(c2ccc3c(c2)OCO3)C(=O)/C1=C/c1cccs1 | i | ? | i | 11µM | i
COc1ccc(OC)c(N2C(=O)CC(=O)NC2=O)c1 | nt | nt | nt | i | i
c1cc(CN2CCCC3(CCNCC3)C2)ccn1 | nt | nt | nt | i | i
Clc1cccc(CN2CCCCC2c2cccnc2)c1 (stereo not given) | i | i | i | 50µM | i
Cc1ccc(S(=O)(=O)Oc2ccccc2C=C2C(=O)N(C)C(=O)N(C)C2=O)cc1 | nt | nt | nt | 79µM | i
COc1cccc(CSc2nc(-c3ccccc3OC)nc3c2Cc2c(CO)cnc(C)c2O3)c1 | i | ? | i | nt | nt
SMILES | Tau fibril FP | Tau ThT inhib | Tau fluor counter | Sfp inh | Coupling enz
CN(C)c1ccc(/C=C/[N+](=O)[O-])cc1 | i | 10µM | ? | i | i
O=C(Nc1ccc2nc(SCC(=O)N3CCOCC3)sc2c1)c1ccc(Cl)cc1 | ? | i | i | nt | nt
CN1C(=O)C(=Cc2ccccc2Oc2ccc(Cl)cc2)C(=O)N(C)C1=O | i | ? | i | ? | i
CN(C(=O)Cc1ccc(Cl)c(Cl)c1)C(CN1CCCC1)c1cccc(N=C=S)c1 (stereo not given) | ? | ? | ? | 45µM | nt
CN1C(=O)C(=Cc2ccccc2OCc2ccc(Cl)cc2)C(=O)N(C)C1=O | i | ? | i | 50µM | i
CC1(C)N(O)C2CCCCC2N1O (stereo not given) | i | i | i | 56µM | i
O=C1NC(=S)N(c2ccc(F)cc2)C(=O)/C1=C\c1ccoc1 | ? | 18µM | i | 20µM | i
N#CC1=C(N)Oc2n[nH]c(-c3cccs3)c2C1c1ccsc1 (stereo not given) | ? | 13µM | i | i | i
CSc1ccc(CN2CCN(C(=O)COc3cccc(C)c3)CC2)cc1 | i | i | i | 71µM | i
O=C(Nc1ccc(Cl)c(Cl)c1)c1ccco1 | nt | nt | nt | i | i
Nc1ccc([As](=O)(O)O)cc1 | i | i | i | i | i
CC/C=C\C[C@@H](/C=C/C=C\C/C=C\C/C=C\CCCC(=O)O)OO | i | i | i | i | i
CCOc1cc(/C=N/NC(=O)c2cccs2)ccc1OC(=O)N1CCOCC1 | i | ? | i | i | i
Cc1ccc(-n2sc3ccccc3c2=O)cc1 | ? | 32µM | i | 1.3µM | i
Nc1ccc(N)cc1 | ? | 14µM | ? | i | i
CC(C)=CCCN1CCC(NC(=O)C(O)(c2ccccc2)C2CCCC2)CC1 (stereo not given) | nt | nt | nt | i | i
CC(C)(O)[C@@H]1C2OC(=O)[C@@H]1[C@]1(O)C[C@H]3O[C@]34C(=O)O[C@H]2[C@]14C | i | i | i | i | i
CC(=O)C1CCC2C3CCC4=CC(=O)CC[C@@]4(C)C3CC[C@]12C (stereo not given in full) | i | ? | i | i | i
COc1ccc(-c2nc3ccccc3c(=O)n2-c2ccc(OC)cc2)cc1 | i | i | i | i | i
COc1ccc(-n2c(=O)[nH]c3ccccc3c2=O)c(OC)c1 | i | i | i | i | i
CC1O[C@@H](O[C@@H]2C(O)C[C@H](O[C@@H]3C(O)C[C@@H](OC4CC[C@@]5(C)C6CC[C@]7(C)C(C8=CC(=O)OC8)CC[C@@]7(O)C6CC[C@@H]5C4)OC3C)OC2C)CC(O)[C@H]1O (stereo not given in full) | i | i | i | i | i
COc1ccc(OC)c(N2C(=O)NC(=O)/C(=C/c3ccc([N+](=O)[O-])s3)C2=O)c1 | 14µM | 13µM | ? | 10µM | -33
C=C(C)C1Cc2c(ccc3c2OC2COc4cc(OC)c(OC)cc4C2C3=O)O1 (stereo not given) | i | ? | i | ? | i
CCOc1ccc2cc(C#N)c(=O)oc2c1 | nt | nt | nt | i | i
COc1ccc(CC2C(=O)NC(=O)N(c3ccccc3)C2=O)c(OC)c1 (stereo not given) | i | ? | i | 89µM | i
O=C1NC(=S)NC(=O)C1=Cc1ccc(OCC(=O)N2CCCC2)cc1 | nt | nt | nt | 20µM | nt
